FBW7 activator – FBW7 E3 ligase activators, primary screen, biochemical, AlphaScreen, human | F-box/WD repeat-containing protein 7 (Homo sapiens), Q969H0 | AlphaScreen FBW7–phospho-cyclin E peptide binding, activator screen | normalized activity (activation), % at 26.1 µM | actives 0.13% (n = 650,000) | AID 1259310, 2017; in the data active = normalized activity above about 1.9%;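 also: purified mutant Fbw7 with reduced substrate affinity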
GPR151 activ – activators of human GPR151, primary screen, cell-based, PathHunter beta-arrestin, luminescence | G-protein coupled receptor 151 (Homo sapiens), Q8TDV0 | PathHunter beta-arrestin GPR151 cells | activation, % at 11.2 µM | actives 1% (n = 650,000) | AID 1508602, 2020; in the data active = activation above about 4.9%;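 also: 0% = median of compound wells and 100% = cells with positive control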
Target sequence (Q8TDV0 whole entry, looked up): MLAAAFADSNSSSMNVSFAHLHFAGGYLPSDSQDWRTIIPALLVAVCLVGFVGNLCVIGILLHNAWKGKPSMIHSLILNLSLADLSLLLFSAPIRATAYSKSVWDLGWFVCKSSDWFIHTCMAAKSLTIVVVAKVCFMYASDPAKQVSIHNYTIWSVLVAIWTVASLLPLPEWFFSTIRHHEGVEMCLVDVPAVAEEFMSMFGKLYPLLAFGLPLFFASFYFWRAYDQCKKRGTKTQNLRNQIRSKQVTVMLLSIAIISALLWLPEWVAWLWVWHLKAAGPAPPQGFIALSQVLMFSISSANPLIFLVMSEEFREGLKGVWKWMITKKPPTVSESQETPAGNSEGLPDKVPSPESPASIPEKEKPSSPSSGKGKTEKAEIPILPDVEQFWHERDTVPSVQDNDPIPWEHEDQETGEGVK
TEAD-YAP inh – TEAD-YAP interaction inhibition, primary screen, TEAD-YAP interaction inhibitor project, luminescence, HEK-TIYL cells; TEAD-Gal4/YAP UAS-luciferase luminescence; inhibition, % at 9.12 µM; actives 1.4% (n = 640,000); in the data active = inhibition above about 32%;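 also: 0% = median of test compound wells and 100% = reference inhibitor wells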
MITF primary – MITF inhibitors, primary screen, biochemical, AlphaScreen, human; inhibition, % at 2.6 µM; AID 1259374, 2018; Microphthalmia-associated transcription factor (Homo sapiens), O75030; actives 0.91% (n = 650,000); AlphaScreen MITF homodimerization, bead proximity signal; in the data active = inhibition above about 50%;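 also: 0% = vehicle wells with protein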
GPR151 conf act – GPR151 activators, triplicate retest, confirmation, cell-based, PathHunter beta-arrestin, luminescence; shares compounds with GPR151 activ; GPR151 PathHunter beta-arrestin cells, 90 min; % of EA-reagent control over plate median; activation, % at 11.2 µM; 6,700 tested, under 10 active;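 active = mean percent activation across replicates above the confirmation screen cutoff of 4.91%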
GPR119 counter – GPR119 activators in beta-arrestin cells, counter-screen for GPR151 activator project, cell-based, PathHunter beta-arrestin, luminescence, triplicate; activation, % at 11.2 µM; 90 min; 0 = compound-well median, 100 = enzyme-acceptor control; actives 0.3% (n = 6,700); shares compounds with GPR151 activ; AID 1508611, 2020;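 active = mean percent activation in the counterscreen above 29.09%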;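 also: counterscreen on off-target GPR119 to flag nonselective hits from the GPR151 activator screen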
* marks the source's active call; other numbers are inactive results; nt = not tested or not shown. This is a sample that favours compounds with a hit; in the whole collection about 3.4% have one here.

SMILES | FBW7 activator | GPR151 activ | TEAD-YAP inh | MITF primary | GPR151 conf act | GPR119 counter
NNC(=O)c1ccc(Cn2cc([N+](=O)[O-])cn2)o1 | 0 | 0 | -25 | 6 | nt | nt
CCOc1ccc(N2CC(C(=O)OC)CC2=O)cc1 (centres undefined) | 0 | 6.4* | 9 | 3 | 0 | -1
CN(C)C(=O)c1ccc(N2CCC(NCC3CCCO3)CC2)cc1 (centres undefined) | 0 | -1 | -5 | -16 | nt | nt
O=C(NCc1ccco1)C1CC12CCN(C(=O)c1cc(-c3ccccc3)no1)CC2 (centres undefined) | 0 | 2 | -12 | 13 | nt | nt
CCCC(=O)Nc1ccc(NC(=O)c2ccc(I)cc2)cc1 | 0 | 10.0* | 1 | -3 | 1 | -4
CCN(C(=O)CCl)c1nc(-c2ccc(Cl)cc2)cs1 | 0 | 1 | -26 | 5 | nt | nt
CN(C)c1ccc(/C=C2\N=C(c3ccccc3F)OC2=O)cc1 | 0 | 2 | -25 | 5 | nt | nt
CCN(C(=O)Cc1nc(-c2ccc(OC)cc2)no1)c1ccccc1C | 0 | 8.9* | 7 | 6 | 1 | -6
CC(C)N(Cc1nc(-c2ccccc2)no1)C(=O)c1ccccc1F | 1 | -1 | 11 | 13 | nt | nt
COC(=O)c1sccc1NC(=O)Cc1nn(C)c(=O)c2ccccc12 | 0 | 0 | 6 | 8 | nt | nt
C1CN(c2nc3nonc3nc2N2CCOCC2)CCO1 | 0 | 0 | 2 | 10 | nt | nt
COc1cc(=O)n2c(c1C(=O)NCc1ccsc1)CCN(C(=O)c1nonc1C)CC2 | 0 | 10* | -5 | -5 | 0 | 11
CC(C)n1cnc2c(NCc3cccnc3)nc(-c3ccc(C(=O)N4CCN(C)CC4)cc3)nc21 | 0 | 0 | -6 | 2 | nt | nt
COc1ccc(C(=O)C2Oc3ccccc3C3CC(c4ccc(Cl)cc4)=NN23)cc1 (centres undefined) | 0 | 0 | -11 | -5 | nt | nt
COC(=O)c1c(C(=O)OC)c(C)n(CCc2c[nH]c3ccccc23)c1C | 0 | 0 | 7 | 6 | nt | nt
Cn1c(SCC(N)=O)nnc1-c1ccc2c(c1)OCO2 | 0 | 9.6* | 8 | -2 | 1 | 9
O=C(/C=C/c1ccccc1)Nc1ccc(S(=O)(=O)Nc2ccc(F)cc2)cc1 | 0 | 0 | 5 | -5 | nt | nt
Cc1cc(NC2CCN(Cc3ccccc3)CC2)nc(-c2cccs2)n1 | 0 | 2 | 7 | 10 | nt | nt
Cc1ccc(Nc2ncnc(N)c2[N+](=O)[O-])cc1Cl | 0 | 9.1* | 7 | -4 | 0 | 1
CCCCOc1ccc(OCCCC)c2c1NC1(N2)C(=O)Nc2ccc([N+](=O)[O-])cc21 | 0 | 5.1* | -9 | 5 | 1 | 2
COc1ccc(NC(=O)COc2ccc(C3C(C#N)=C(N)Oc4n[nH]c(C)c43)cc2)cc1 (centres undefined) | 0 | 10.0* | -7 | 10 | 1 | -8
C/C(CCC(=O)OC[C@H]1O[C@H](C#Cc2ccccc2)C=C[C@@H]1Oc1ccc(C)cc1)=N\O[C@H](C)CN1CCCc2nc(C)c(C)cc21 | 0 | 7.0* | nt | 11 | 0 | -5
Cc1cccc(C)c1NC(=O)CSc1ncn[nH]1 | 0 | 2 | -9 | -17 | nt | nt
CCOc1ccc(-c2csc(/C(C#N)=C/c3ccccc3OCC)n2)cc1 | 0 | 6.2* | -6 | 7 | 5 | 13
CCOc1ccc(NC(=O)COc2ccccc2Br)cc1 | 0 | 5.0* | -7 | -2 | 0 | 9
SMILES | FBW7 activator | GPR151 activ | TEAD-YAP inh | MITF primary | GPR151 conf act | GPR119 counter
COc1ccc(OC)c(/C=C2\C(C)=C(C#N)c3nc(N)c(C#N)c(C)c32)c1 | 0 | 7.2* | -15 | -1 | 0 | 3
COc1cc2nc(Nc3ccccn3)nc(Nc3cc(OC)c(OC)c(OC)c3)c2cc1OC | 0 | 7.3* | 14 | 8 | 1 | 3
O=C(Nc1cccc(Cl)c1)c1ccc(F)c(S(=O)(=O)N2CCc3ccccc3C2)c1 | 0 | 5.4* | -8 | 0 | 1 | 7
O=C1C2CC=CCC2C(=O)N1CC(=O)N1N=C(c2ccc(Cl)cc2)CC1c1ccco1 (centres undefined) | 0 | 6.6* | 5 | 10 | 2 | -6
CCOC(=O)c1c(NC(=O)COc2c(C)cc(Cl)cc2Cl)sc2c1CCCC2 | 0 | 0 | 0 | -5 | nt | nt
Nc1nc(N2CCOCC2)nc(N2CCOCC2)c1[N+](=O)[O-] | 0 | 6.5* | 3 | -4 | 0 | -9
COc1ccc(OC)c(NC(=O)CC2C(=O)NCCN2C(=O)C(F)(F)F)c1 (centres undefined) | 1 | 7.0* | 1 | 9 | 0 | 1
COC(=O)c1sc2nc(N)c(C#N)c(-c3ccc(Cl)cc3)c2c1N | 0 | 0 | 3 | 5 | nt | nt
Nc1ncnc(Nc2ccc(N=Nc3ccccc3)cc2)c1[N+](=O)[O-] | 0 | 0 | 3 | 17 | nt | nt
Nc1ncnc(Nc2ccc(Nc3ccccc3)cc2)c1[N+](=O)[O-] | 0 | 8.7* | 7 | 23 | -2 | -1
CCOc1ccc(N2CC(C(=O)N3CCN(C(=O)C4CC(=O)N(c5ccc(OCC)cc5)C4)CC3)CC2=O)cc1 (centres undefined) | 0 | 2 | -24 | -2 | nt | nt
O=S(=O)(CC(O)COc1ccc(Cl)cc1)c1ccccn1 (centres undefined) | 0 | 1 | -1 | 0 | nt | nt
CC1CCCCN1C(=O)CCc1nc(-c2ccc(Cl)cc2)no1 (centres undefined) | 0 | 6.7* | -16 | -1 | 0 | -14
Cc1ccc(NC(=O)C2CC(Cl)=CCC2C(=O)O)cc1[N+](=O)[O-] (centres undefined) | 0 | 18* | 9 | -6 | 0 | -4
COC(=O)c1cc(NC(=O)c2ccc(F)cc2)c(=O)n2c(=O)c3c(C)c(C)sc3[nH]c12 | 0 | 5.4* | 2 | 2 | 1 | 2
C=CCOc1ccc(/C=C2\C(=O)NN(c3ccccc3)C2=O)cc1OC | 0 | 5.3* | 1 | 4 | 0 | 3
CCOc1ccc(N/C(SCc2ccc(C)cc2C)=C(/C#N)C(N)=O)cc1 | 0 | 0 | 12 | 13 | nt | nt
CCC(=O)Nc1nc2n(n1)C(c1ccccc1)CC(c1ccc(Cl)cc1)N2 (centres undefined) | 0 | -1 | 3 | 12 | nt | nt
CCOC(=O)C1=C(O)/C(=C/c2ccc(-c3ccc(F)cc3)o2)SC1=Nc1ccc(OCC)cc1 | 0 | 0 | 2 | 0 | nt | nt

Screens (PubChem BioAssay)
